Here are results for 96 molecules from PubChem BioAssay AID1851 (National Center for Advancing Translational Sciences (NCATS), 2009).

Values joined by “and” are separate entries in the source; they are usually repeats but may differ in a detail not shown here. Equal entries are not always repeated. The campaign covered roughly 16,000 compounds. About 2,600 (16%) were called active. Not shown: some 20% with an inconclusive outcome. Calls come from the whole dose curve; as a rule, active = well fitted curve in the direction sought with a large enough effect; inconclusive = small, poorly fitted or top-dose-only effect, or effect the other way; inactive = no such curve, though single readings can be large or run the other way. Only a sample is shown.
% is set by controls: 0 for no effect and ±100 for the full control effect.

Cytochrome P450 2D6 (Homo sapiens), sequence (P10635 whole entry, looked up): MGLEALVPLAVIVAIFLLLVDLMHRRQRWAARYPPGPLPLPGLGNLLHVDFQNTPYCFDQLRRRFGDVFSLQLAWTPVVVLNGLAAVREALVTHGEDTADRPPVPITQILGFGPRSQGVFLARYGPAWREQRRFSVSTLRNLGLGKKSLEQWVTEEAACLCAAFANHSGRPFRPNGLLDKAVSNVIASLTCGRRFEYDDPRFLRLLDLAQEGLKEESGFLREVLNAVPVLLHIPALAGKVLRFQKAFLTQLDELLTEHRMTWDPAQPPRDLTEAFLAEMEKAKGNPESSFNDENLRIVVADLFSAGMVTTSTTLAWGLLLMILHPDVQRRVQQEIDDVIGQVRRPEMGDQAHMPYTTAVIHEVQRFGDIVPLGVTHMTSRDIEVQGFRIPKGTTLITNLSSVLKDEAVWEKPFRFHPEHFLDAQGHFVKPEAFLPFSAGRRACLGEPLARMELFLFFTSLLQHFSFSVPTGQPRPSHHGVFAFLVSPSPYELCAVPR

The assay has as its target Cytochrome P450 2D6 (Homo sapiens) (UniProt P10635). The experiment in a line: Cytochrome panel assay with activity outcomes. The note with it: recombinant CYP, pro-luciferin dealkylation, luminescence, p450-cyp2d6; series mostly up to 57.1 µM.
As to `CC(CP(=O)(O)O)NC(=O)Cc1ccccc1` (stereo unspecified), the AC50 entry is “inactive”.

Turning to `CCn1c(C)nc2c1C(=O)c1ccccc1C2=O`, the AC50 result is “inactive”.

On to `O=C(Nc1ccc2ncccc2c1)Nc1ccc2ncccc2c1`, for which the activity, negative = inhibition is -10.5% [at 11.4 µM] (inactive).

With `O=C(CSc1cccc2cccnc12)OCC(=O)c1ccccc1`, the AC50 entry was “inactive”.

Regarding `CC(=O)OC[C@H]1O[C@@H](O/N=C(\C)CCN2CCCc3nc(C)c(C)cc32)[C@H](OC(C)=O)[C@@H](OC(C)=O)[C@H]1OC(C)=O`, the AC50 is 3.16 µM (active).

For `Cc1ccc(CS(=O)(=O)CCC(=O)N2CCOCC2)cc1`, the AC50 result is “inactive”.

In the case of `C[C@H]1[C@@H](O)[C@@H](C)\C=C/C=C\C=C/C=C\C=C/C=C\C=C/[C@@H](O[C@H]2O[C@@H](C)[C@@H](O)[C@@H](N)[C@@H]2O)C[C@@H]2O[C@](O)(C[C@@H](O)C[C@@H](O)[C@@H](O)CC[C@@H](O)C[C@@H](O)CC(=O)O[C@H]1C)C[C@@H](O)[C@H]2C(=O)O` (stereo in doubt), the AC50 result was “inactive”.

On to `COc1cccc(Cn2c(=O)c(-c3cccs3)nc3cnc(N4CCN(C)CC4)nc32)c1`, for which the AC50 entry was “inactive”.

Regarding `CCOC(=O)C1=C(c2ccccc2)N=c2s/c(=C\c3cc(OC)c(OC)c(OC)c3)c(=O)n2C1c1cccs1` (stereo unspecified), the AC50 result was “inactive”.

As for `Cc1ccc(S(=O)(=O)n2c3ccccc3c3nnc(C(=O)c4ccccc4)nc32)cc1`, the activity, negative = inhibition was -14.9% [at 11.4 µM] (inactive).

Consider `CN(C)c1ncc2nc(-c3ccc(Cl)cc3)c(=O)n(Cc3cccs3)c2n1`, for which the AC50 entry is “inactive”.

For `Cc1ccccc1OCC(=O)OC1CCN(C)CC1`, the AC50 entry is “inactive”.

For `O=C(NC(Cc1ccccc1)C(=O)O)/C(=C\c1ccco1)NC(=O)c1ccc(Br)cc1` (stereo unspecified), the AC50 entry was “inactive”.

On to `c1ccc(C(c2ccccc2)N2CCC3(CCNCC3)CC2)cc1`, for which the AC50 entry was “inactive”.

For the molecule `O=C(NC(=S)Nc1cccc(Cl)c1N1CCCC1)c1ccc(-c2cccc([N+](=O)[O-])c2)o1`, the AC50 result is “inactive”.

In the case of `COc1cc(-c2ccc(=O)[nH]n2)ccc1OC(F)F`, the AC50 entry is “inactive”.

In the case of `CCCCCCCCCCn1c2c(c(=N)c3c1CCC3)CCC2`, the AC50 was 3.55 µM (active).

Turning to `CC(NC(=O)c1ccccc1)c1nc2ccccc2n1Cc1ccccc1F` (stereo unspecified), the AC50 was 14.1 µM (active).

In the case of `OCCn1cnc2c(SCc3ccccc3)ncnc21`, the activity, negative = inhibition was -0.741% [at 11.4 µM] (inactive).

In the case of `Cc1cc(C)cc(-n2nnnc2-c2cn(C)nc2C(F)(F)F)c1`, the AC50 result is “inactive”.

As for `N#CCCn1c(=O)c(-c2cccs2)nc2cnc(OCc3ccccc3)nc21`, the AC50 entry is “inactive”.

With `O=C(c1cc2sccc2n1Cc1ccccc1)N1CCN(c2nc3ccccc3s2)CC1`, the AC50 result was “inactive”.

Turning to `C#CCSc1nnc(-c2sc(-c3ccccc3)nc2C)n1C`, the AC50 was 6.31 µM (active).

Turning to `Nc1ccc(S(=O)(=O)c2ccc(NC(=O)c3cccnc3)cc2)cc1`, the activity, negative = inhibition was -2.49% [at 11.4 µM] (inactive).

As to `O/N=C/c1cc(Cl)ccc1OCc1cccc2ccccc12`, the AC50 was 15.8 µM (active).

Consider `COC(=O)c1ccccc1NC(=O)c1ccc(COc2ccc(C)c(C)c2)o1`, for which the AC50 entry is “inactive”.

In the case of `CN(C)C(=O)c1ccc(-c2nccc(Nc3ccc(F)cc3)n2)cc1`, the AC50 result was “inactive”.

In the case of `COc1ccc(N2C(=O)c3ccccc3NC2c2ccc(OC)c(CSc3ccccn3)c2)cc1` (stereo unspecified), the AC50 entry was “inactive”.

For the molecule `O=C1OCCC=C1[C@@H](O)CCc1ccccc1`, the activity, negative = inhibition was -2.43% [at 11.4 µM] (inactive).

On to `Cc1ccccc1-c1cncnc1NCc1cccs1`, for which the AC50 is 12.6 µM (active).

Consider `COc1ccc(-c2cc(C(F)(F)F)n3nc(C(=O)NCc4ccco4)c(Cl)c3n2)cc1`, for which the AC50 entry was “inactive”.

Turning to `COc1ccc(CCNc2nc(-c3cccnc3)cs2)cc1OC`, the AC50 was 7.08 µM (active).

`CCN=C(N)CSS(=O)(=O)O`: the activity, negative = inhibition was -8.26% [at 11.4 µM] (inactive).

As for `CS(=O)(=O)Nc1ccc(S(=O)(=O)N2CCOCC2)cc1`, the AC50 entry was “inactive”.

Take `COc1ccccc1CNc1ncncc1-c1cccc(C#N)c1`: the AC50 was 15.8 µM (active).

For the molecule `CCOC(=O)c1cc(-c2ccccc2)sc1NC(=O)c1ccc(OC)cc1`, the AC50 result is “inactive”.

With `C[C@@]12CC[C@@H]3c4ccc(O)cc4CC[C@H]3[C@H]1CC[C@H]2O`, the activity, negative = inhibition was -4.58% [at 25.6 µM] (inactive).

Regarding `C=CCC(C(=O)OC)(C(=O)OC)c1ccc([N+](=O)[O-])cn1`, the AC50 entry is “inactive”.

For `O=C(O)c1cc2ccccc2c(Cc2cc3ccccc3c(C(=O)O)c2O)c1O` (tested in a mixture with another compound), the activity, negative = inhibition was -5.53% [at 25.6 µM] (inactive).

As for `COc1ccccc1CNc1cc(-c2cccnc2)ncn1`, the AC50 was 5.01 µM (active).

As for `COCC(=O)N1CCC2(CCCN(c3ccncc3)C2)CC1`, the AC50 entry was “inactive”.

Turning to `Cc1onc(-c2ccccc2Cl)c1C(=O)NCC(=O)O`, the AC50 entry is “inactive”.

For the molecule `CCCOc1ccc(C(=O)NC(=S)Nc2nc3ccc(C)cc3s2)cc1`, the AC50 result is “inactive”.

Regarding `COC(=O)c1sccc1NC(=O)CSc1cc(Cl)ccc1Cl`, the AC50 entry is “inactive”.

With `O=C(CSCc1ccccc1)Nc1ccc(S(=O)(=O)N2CCOCC2)cc1`, the AC50 was 6.31 µM (active).

Consider `CCn1c(C)nc2cc(S(=O)(=O)C(F)F)ccc21`, for which the AC50 result is “inactive”.

On to `COC(=O)c1ccc(OCC2c3cc(OC)c(OC)cc3CCN2C(=O)C2CC2)cc1` (stereo unspecified), for which the AC50 entry is “inactive”.

On to `Cc1cc(/C=C2\SC(=S)NC2=O)c(C)n1C`, for which the AC50 result was “inactive”.

As for `CN(C)Cc1ccccc1-c1nccc(NCc2cccs2)n1`, the AC50 is 1.58 µM (active).

In the case of `CC(C)OC(=O)/C(=C\c1ccc2c(c1)c1ccccc1n2C)NC(=O)c1ccccc1`, the AC50 result is “inactive”.

In the case of `Cn1c[n+](C)cc1/C=N/O`, the AC50 entry is “inactive”.

Regarding `CCOC(=O)CSc1n[nH]c(NC(=O)c2cccc(C)c2)n1`, the AC50 entry was “inactive”.

For the molecule `CO[C@@H]1COC(=O)C/C=C\[C@@H](C)COC(=O)[C@H](Cc2ccccc2)NC(=O)C/C=C\[C@H]1C`, the activity, negative = inhibition is -17% [at 11.4 µM] (inactive).

For `COc1c2ccoc2nc2c(OC)c(OC[C@H](O)C(C)(C)O)ccc12`, the AC50 result is “inactive”.

For `CCc1ccc(N(C(=O)c2csnn2)C(C(=O)NCc2ccccc2)c2ccco2)cc1` (stereo unspecified), the AC50 entry was “inactive”.

`COCCNc1ccnc(-c2ccccc2C(F)(F)F)n1`: the AC50 entry was “inactive”.

On to `O=C(c1cc(Cl)c(=O)n(Cc2ccc(Cl)cc2)c1)N1CCOCC1`, for which the AC50 entry was “inactive”.

For the molecule `CCCc1cc2c(cc1NC(=O)c1ccccc1C)OCO2`, the concentration at half-maximal activity (AC50) is 8.91 µM (active).

As to `C/C(CCN1CCCCc2nc(C)c(C)cc21)=N\O[C@@H](C)c1cn([C@H](CO)Cc2ccccc2)nn1`, the activity, negative = inhibition is -8.6% [at 11.4 µM] (inactive) and -9.25% [at 11.4 µM] (inactive).

Take `Cc1noc(N)c1C(=O)Nc1ccc(F)cc1`: the AC50 result was “inactive”.

As to `O=C(O)[C@@H]1CCCN1Cc1ccc2c(c1)OCO2`, the activity, negative = inhibition is 7.95% [at 11.4 µM] (inactive).

Consider `O=C(Nc1ccccc1[N+](=O)[O-])C1C(c2ccccc2)=C1c1ccccc1`, for which the AC50 entry was “inactive”.

As for `Cc1[nH]c2ccccc2c1-c1cc(-c2cc(-c3c(C)[nH]c4ccccc34)on2)no1`, the activity, negative = inhibition is 5.28% [at 11.4 µM] (inactive).

For the molecule `COC(=O)c1ccc(NC(=O)C2CCCCC2C(=O)O)cc1` (stereo unspecified), the AC50 result is “inactive”.

As to `CS(=O)(=O)N1CCC2(CC1)CN(Cc1nccs1)C2`, the AC50 result was “inactive”.

Consider `CCCCC(=O)Nc1sc2c(c1C(=O)OCC)CCC(C=O)=C2Cl`, for which the AC50 result was “inactive”.

In the case of `N[C@@](CCc1ccccc1)(C(=O)O)c1ccccc1`, the activity, negative = inhibition was 0.379% [at 11.4 µM] (inactive).

For `CCCCn1c(SCC(N)=O)nc2ccc(N3CCOCC3)cc2c1=O`, the AC50 entry is “inactive”.

As to `COc1ccc(CNc2ncncc2-c2cccc(NS(C)(=O)=O)c2)c(OC)c1`, the AC50 is 25.1 µM (active).

For the molecule `Cc1cccc2nc(C(F)(F)F)nc(=O)n12`, the AC50 result was “inactive”.

Turning to `CCOC(=O)c1c(C)[nH]c(C)c1C(=O)COC(=O)c1ccc(S(=O)(=O)N(CC)CC)cc1`, the AC50 was 28.2 µM (active).

Consider `CS(=O)(=O)c1ccccc1-c1nc(-c2cc(C(F)(F)F)cc(C(F)(F)F)c2)no1`, for which the AC50 entry is “inactive”.

`CN(Cc1cc(Cl)cc(Cl)c1O)Cc1c(O)ccc2ccccc12`: the AC50 is 1.26 µM (active).

In the case of `CCOC(=O)Cc1cc(=O)n2[nH]c(C)c(-c3ccccc3)c2n1`, the AC50 result is “inactive”.

As to `CCCCCc1nc2c(C#N)c(-c3ccc(Cl)cc3)ccn2n1`, the AC50 entry was “inactive”.

As for `CC(=O)OC[C@@H]1O[C@H](CCO/N=C(\C)CCC(=O)OC[C@@H]2O[C@H](C#Cc3ccccc3)C=C[C@@H]2Oc2ccc(C)cc2)C=C[C@@H]1OC(C)=O`, the activity, negative = inhibition was 15.9% [at 11.4 µM] (inactive).

`O=C(O)c1cc(C(=O)O)nc(C(=O)O)c1`: the activity, negative = inhibition was 0.571% [at 11.4 µM] (inactive).

For the molecule `CCOC(=O)N1CCC(NC(=O)CS(=O)(=O)Cc2nc(-c3cccc(OC)c3)oc2C)CC1`, the AC50 entry is “inactive”.

Regarding `Cn1c(=O)c(-c2cccs2)nc2cncnc21`, the AC50 entry was “inactive”.

As to `Cc1nn(CCc2n[nH]c(=S)n2-c2ccc(F)c(Cl)c2)c(C)c1[N+](=O)[O-]`, the AC50 result is “inactive”.

`O=C(c1ccc(Cl)cc1)N1CCN(c2cc(=O)[nH]nc2-c2ccccc2)CC1`: the AC50 result was “inactive”.

`[O-][N+]1(CC[N+]2([O-])CCCCC2)CCCCC1`: the activity, negative = inhibition is 3.01% [at 11.4 µM] (inactive).

As to `COC(=O)[C@@]1(Cc2ccccc2)[C@H]2c3cc(C(=O)N(C)C)n(Cc4c(CO)[nH]cc(C)c4=O)c3C[C@H]2CN1C(=O)c1ccccc1`, the AC50 is 12.6 µM (active).

In the case of `CCn1c2ccccc2c2cnc(N=CN(C)C)c(C#N)c21`, the AC50 was 1.41 µM (active).

In the case of `O=C(c1ccccc1)c1ccc2nc(-c3ccc(NC(=O)c4ccccc4F)cc3)[nH]c2c1`, the AC50 result is “inactive”.

For the molecule `O=C(c1ccco1)N1CCC2(CC1)CN(c1ccc(-c3ccccc3)cc1)C2`, the AC50 entry was “inactive”.

Consider `CCOc1cc(NC(=S)Nc2ccccc2)c(OCC)cc1NC(=O)c1ccc(OC)cc1`, for which the AC50 result was “inactive”.

As to `CC(C)=NO[C@@H](C)CN1CCCCc2nc(C)c(C)cc21`, the AC50 was 2.51 µM (active).

For `Cc1ccc(-n2ncc3c(=O)n(CC(=O)NCC4CCCO4)cnc32)cc1` (stereo unspecified), the AC50 entry was “inactive”.

On to `NC1(C(=O)O)CC(C(=O)O)C1` (stereo unspecified), for which the AC50 entry is “inactive”.

As for `O=C(O)c1nn(-c2ccc(Cl)cc2)c2c1C(=O)c1ccccc1C2=O`, the activity, negative = inhibition was -7.18% [at 11.4 µM] (inactive).

As to `Cc1ccc2cc(C)c3nnc(SCC(=O)NCc4ccco4)n3c2c1`, the AC50 result is “inactive”.

Take `COc1cc2ccc(=O)oc2cc1O`: the AC50 result is “inactive”.

In the case of `CC(C)N(CC(=O)O)CC(=O)O`, the activity, negative = inhibition is 12.3% [at 11.4 µM] (inactive).

As for `CNc1cc(-c2c(C)noc2C)ncn1`, the AC50 entry was “inactive”.

For the molecule `CC(C)NC[C@H](O)c1ccc(NS(C)(=O)=O)cc1`, the AC50 entry was “inactive”.
